Data from PubChem BioAssay (Tox21).
Results filed as inconclusive are left out. The source made the active and inactive calls. Unless noted, calls come from the whole dose curve; as a rule, active = well fitted curve in the direction sought with a large enough effect in the repeat runs; inconclusive = weak or mixed curves; inactive = flat fitted curve, though single readings scatter.

Experiments:
[1] = qHTS assay to test for compound auto fluorescence at 535 nm (green) in HEK293 cells (AID 720680)
[2] = qHTS assay to test for compound auto fluorescence at 460 nm (blue) in HEK293 cell free culture (AID 720681)
Method in brief: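 Test compounds were pinned into cell-free culture medium (DMEM with 10% FBS) and fluorescence was read directly at Ex/Em 405/460 nm. Signals were expressed as fluorescence equivalents of triamterene, with DMSO vehicle as control.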

[3] = qHTS assay to test for compound auto fluorescence at 535 nm (green) in HEK293 cell free culture (AID 720682)
Method in brief: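 Steps: dispense DMEM/10% FBS into empty wells; pin in compound or DMSO; measure fluorescence at 485/535 nm. Values are fluorescein equivalents.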

[4] = qHTS assay to test for compound auto fluorescence at 590 nm (red) in HEK293 cell free culture (AID 720683)
Method in brief: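 Tox21 10K library compounds were pinned into cell-free DMEM with 10% FBS and fluorescence was read at excitation 540 nm. Activity is expressed as Rose Bengal sodium equivalency.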

[5] = qHTS assay to test for compound auto fluorescence at 590 nm (red) in HepG2 cell free culture (AID 720684)
Method in brief: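 Ex 540 / Em 590 nm read of compound in cell-free MEM (10% FBS). Rose Bengal sodium reference.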

[6] = qHTS assay to test for compound auto fluorescence at 460 nm (blue) in HepG2 cell free culture (AID 720685)
Method in brief: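 Cell-free plates of MEM plus 10% FBS received 23 nL compound or DMSO vehicle; blue-channel (405/460 nm) intensity scored against triamterene as reference fluorophore.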

[7] = qHTS assay to test for compound auto fluorescence at 535 nm (green) in HepG2 cell free culture (AID 720686)
[8] = qHTS assay to test for compound auto fluorescence at 460 nm (blue) in HepG2 cells (AID 720687)
Method in brief: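 Cells (2,000/well in MEM with 10% FBS) attached overnight at 37 C, then were exposed to compound or DMSO for 1 hr at 37 C, 5% CO2. Fluorescence read at Ex/Em 405/460 nm, expressed as triamterene-equivalent signal.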

[9] = molecular target: Glucocorticoid receptor (Homo sapiens) (UniProt P04150); assay: qHTS assay to identify small molecule agonists of the glucocorticoid receptor (GR) signaling pathway (AID 720691; active = well fitted activation curve with a large enough effect in the signal ratio in the repeat runs, not every such curve was filed as active; the % refers to the signal ratio)
Glucocorticoid receptor (Homo sapiens), sequence (P04150 whole entry, looked up): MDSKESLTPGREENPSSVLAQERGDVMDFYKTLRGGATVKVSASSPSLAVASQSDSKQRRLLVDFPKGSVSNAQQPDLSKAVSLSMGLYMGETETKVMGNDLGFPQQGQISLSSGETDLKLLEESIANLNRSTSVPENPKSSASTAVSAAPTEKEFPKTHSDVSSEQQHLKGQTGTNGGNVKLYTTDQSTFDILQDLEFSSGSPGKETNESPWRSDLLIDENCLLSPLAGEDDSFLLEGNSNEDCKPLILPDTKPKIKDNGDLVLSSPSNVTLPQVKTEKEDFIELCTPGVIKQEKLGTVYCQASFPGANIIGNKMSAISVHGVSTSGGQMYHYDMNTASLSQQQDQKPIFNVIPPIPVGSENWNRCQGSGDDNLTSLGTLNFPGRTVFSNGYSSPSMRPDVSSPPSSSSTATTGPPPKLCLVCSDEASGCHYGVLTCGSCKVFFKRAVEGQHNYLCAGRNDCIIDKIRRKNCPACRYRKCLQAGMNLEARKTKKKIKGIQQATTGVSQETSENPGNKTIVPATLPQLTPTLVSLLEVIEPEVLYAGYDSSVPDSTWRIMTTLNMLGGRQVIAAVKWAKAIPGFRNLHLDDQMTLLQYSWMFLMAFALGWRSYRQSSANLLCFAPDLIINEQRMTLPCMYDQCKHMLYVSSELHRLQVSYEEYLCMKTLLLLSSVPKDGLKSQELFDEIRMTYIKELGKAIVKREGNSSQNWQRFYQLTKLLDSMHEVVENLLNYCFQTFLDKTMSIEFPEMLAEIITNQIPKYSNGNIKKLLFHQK
Method in brief: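 Cells: GR-bla HeLa, endogenous GR with stably integrated GRE-beta-lactamase reporter. Treatment 18 h, 37 C, compounds delivered in DMSO. Detection via LiveBLAzer B/G FRET substrate, 2 h RT, fluorescence intensity.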

[10] = molecular target: Glucocorticoid receptor (Homo sapiens) (UniProt P04150); assay: qHTS assay to identify small molecule antagonists of the glucocorticoid receptor (GR) signaling pathway (AID 720692; active = well fitted inhibition curve with a large enough effect in the signal ratio in the repeat runs, not every such curve was filed as active; the % refers to the signal ratio)
Method in brief: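 Quantitative HTS in antagonist format: HeLa cells expressing endogenous GR and a stably integrated GRE-bla reporter, stimulated with 5 nM dexamethasone (final) alongside test compounds for 18 h.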
% is set by controls: 0 for no effect and ±100 for the full control effect.

CCCOc1ccccc1-c1nc2n[nH]nc2c(=O)[nH]1
inactive: outcome [1] | Potency [2] | outcome [3] | outcome [4] | outcome [5] | Potency [6] | outcome [7] | Potency [8] | Potency [9] | Potency [10]

Cc1ccc(N)cc1[N+](=O)[O-]
inactive: outcome [1] | Potency [2] | outcome [3] | outcome [4] | outcome [5] | Potency [6] | outcome [7] | Potency [9] | Potency [10]

Nc1cc(N)cc(C(=O)O)c1
inactive: outcome [1] | Potency [2] | outcome [3] | outcome [4] | outcome [5] | Potency [6] | outcome [7] | Potency [8] | Potency [9] | Potency [10]

COc1cc(C(=O)N2CCOCC2)cc(OC)c1OC
inactive: outcome [1] | Potency [2] | outcome [3] | outcome [4] | outcome [5] | Potency [6] | outcome [7] | Potency [8] | Potency [9] | Potency [10]

CCN(CC)S(=O)(=O)c1ccc(C(=O)O)cc1
inactive: outcome [1] | Potency [2] | outcome [3] | outcome [4] | outcome [5] | Potency [6] | outcome [7] | Potency [8] | Potency [9] | Potency [10]

N#CCN(CC#N)CCN(CC#N)CC#N
inactive: outcome [1] | Potency [2] | outcome [3] | outcome [4] | outcome [5] | Potency [6] | outcome [7] | Potency [8] | Potency [9] | Potency [10]

CC(C)[C@H](N)C(=O)OCCOCn1cnc2c(=O)[nH]c(N)nc21
inactive: outcome [1] | Potency [2] | outcome [3] | outcome [4] | outcome [5] | Potency [6] | outcome [7] | Potency [8] | Potency [9] | Potency [10]

CC(=O)NC(Cc1ccccc1)C(=O)O (centres undefined)
inactive: outcome [1] | Potency [2] | outcome [3] | outcome [4] | outcome [5] | Potency [6] | outcome [7] | Potency [9] | Potency [10]

CCCCCCCCCCCCCCC
inactive: outcome [1] | Potency [2] | outcome [3] | outcome [4] | outcome [5] | Potency [6] | outcome [7] | Potency [8] | Potency [9] | Potency [10]

C=C(C)C(=O)OCCCCCCCCCCCCCCCCCC
inactive: fluorescence, % of fluorescein [1] 0.0795% [at 18.6 µM] | fluorescence, % of fluorescent control [2] -0.0848% [at 18.6 µM] | activity change [3] -0.0033% [at 18.6 µM] | fluorescence, % of fluorescent control [4] -0.0264% [at 18.6 µM] | fluorescence, % of Rose Bengal [5] -0.0496% [at 18.6 µM] | fluorescence, % of fluorescent control [6] -0.0261% [at 18.6 µM] | fluorescence, % of fluorescein control [7] -0.0135% [at 18.6 µM] | fluorescence, % of fluorescent control [8] 0.214% [at 18.6 µM] | Potency [9] | Potency [10]

COc1ccc(NC(C)=O)cc1
inactive: outcome [1] | Potency [2] | outcome [3] | outcome [4] | outcome [5] | Potency [6] | outcome [7] | Potency [8] | Potency [9] | Potency [10]

Cc1nccn1CC1CCc2c(c3ccccc3n2C)C1=O (centres undefined)
inactive: outcome [1] | Potency [2] | outcome [3] | outcome [4] | outcome [5] | Potency [6] | outcome [7] | Potency [8] | Potency [9] | Potency [10]

CCCCCCCCCCCCI
inactive: outcome [1] | Potency [2] | outcome [3] | outcome [4] | outcome [5] | outcome [7] | Potency [8] | Potency [9] | Potency [10]

CC1=CC(C)C(C=O)C(C)C1 (centres undefined)
inactive: outcome [1] | Potency [2] | outcome [3] | outcome [4] | outcome [5] | Potency [6] | outcome [7] | Potency [9] | Potency [10]

CC(C)N1C(=O)c2ccccc2C1=O
inactive: outcome [1] | Potency [2] | outcome [3] | outcome [4] | outcome [5] | outcome [7] | Potency [8]

O=C1C(CCS(=O)c2ccccc2)C(=O)N(c2ccccc2)N1c1ccccc1 (centres undefined)
inactive: fluorescence, % of fluorescein [1] -0.11% [at 18.6 µM] | fluorescence, % of fluorescent control [2] 0.0823% [at 18.6 µM] | activity change [3] 0.112% [at 18.6 µM] | fluorescence, % of fluorescent control [4] 0.107% [at 18.6 µM] | fluorescence, % of Rose Bengal [5] -0.0469% [at 18.6 µM] | fluorescence, % of fluorescent control [6] -0.0192% [at 18.6 µM] | fluorescence, % of fluorescein control [7] -0.0165% [at 18.6 µM] | Potency [9] | Potency [10]

C=C(C)[C@@H]1CCC2=CC(=O)C[C@@H](C)[C@]2(C)C1
inactive: outcome [1] | Potency [2] | outcome [3] | outcome [4] | outcome [5] | outcome [7] | Potency [8]

CSc1ccc(C=O)cc1
inactive: outcome [1] | Potency [2] | outcome [3] | outcome [4] | outcome [5] | outcome [7] | Potency [8] | Potency [9] | Potency [10]

CC(C)(C)OC(=O)N1C[C@@H](F)C[C@H]1C(=O)O
inactive: outcome [1] | Potency [2] | outcome [3] | outcome [4] | outcome [5] | Potency [6] | outcome [7] | Potency [9] | Potency [10]

CC(C)(C)C(=O)/C=C/c1ccc(Cl)cc1
inactive: outcome [1] | Potency [2] | outcome [3] | outcome [4] | outcome [5] | outcome [7] | Potency [8] | Potency [9] | Potency [10]

CC(C)(C)N(CCO)CCO
inactive: outcome [1] | Potency [2] | outcome [3] | outcome [4] | outcome [5] | Potency [6] | outcome [7] | Potency [9] | Potency [10]

CC1CCN(CCCC(=O)c2ccc(F)cc2)CC1
inactive: outcome [1] | Potency [2] | outcome [3] | outcome [4] | outcome [5] | outcome [7] | Potency [8] | Potency [9] | Potency [10]

CCCOCC(C)OCC(C)O (centres undefined)
inactive: outcome [1] | Potency [2] | outcome [3] | outcome [4] | outcome [5] | outcome [7] | Potency [8] | Potency [9]

C1C2OC2C2C1C1CC2C2OC12 (centres undefined)
inactive: outcome [1] | Potency [2] | outcome [3] | outcome [4] | outcome [5] | outcome [7] | Potency [8] | Potency [9]

CC(C)c1cccc(O)c1
inactive: outcome [1] | Potency [2] | outcome [3] | outcome [4] | outcome [5] | Potency [6] | outcome [7] | Potency [9] | Potency [10]
